High-throughput results: PubChem, National Center for Advancing Translational Sciences (NCATS)
Hits are enriched below; roughly 19% of the tested compounds scored in any of these assays.
IL1B secr inh = blocks inflammasome-driven IL-1 beta release; THP-1 LPS/ATP IL-1B secretion, AlphaLISA, 16 h; active compounds read low; activity change, % at 57.5 µM; 360,000 compounds, 4.7% hits; in the data active = activity change below about -50%; inconclusive = mostly about -30% to -49%
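Secreted IL-1B measured by AlphaLISA bead assay after 16 h compound exposure of THP-1 cells; compounds (final up to 57.5 uM) added 1 h before LPS (250 ng/mL) and ATP (1.25 mM) stimulation; lower signal means less secretion.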
ELG1 DNA repair = inhibitors of ELG1-dependent DNA repair in HEK293T cells; HEK293T ELG1-luciferase reporter, luminescence, 16 h; DNA damage induced by 5-fluorouridine; Potency, µM (series often up to 46.1 µM), most hits filed as inhibitors; 330,000 compounds, 2.3% hits; also: nearly all actives have a fitted effect of over 55% in size
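HEK293T cells expressing luciferase-tagged ELG1 (2,000/well) received 5-Fluorouridine plus compound or DMSO for 16 hr at 37 °C. Luciferase was read by ONE-Glo luminescence after 30 min at room temperature.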
DT40 TDP1 no CPT = qHTS for Inhibitors of human tyrosyl-DNA phosphodiesterase 1 (TDP1): qHTS in cells in absence of CPT. 420,000 compounds, 15% hits. AID 686978, 2013. DT40 Tdp1-/- hTDP1 cells, no CPT, ATP luminescence, 48 h. Potency, µM (titrated, usually from 46.2 µM), most hits filed as inhibitors; also: nearly all actives have a fitted effect of over 55% in size
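A cellular qHTS used chicken DT40 cells lacking endogenous Tdp1 but carrying stably transfected human TDP1. Compounds were applied without camptothecin, and cell growth kinetics were judged by ATP-dependent luminescence after ≥48 hr.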
HT1080-NT tox = kills 2HG-producing HT-1080-NT fibrosarcoma cells | Potency, µM (series often up to 46.1 µM), hits mostly cytotoxic | HT-1080-NT fibrosarcoma viability, CellTiter-Glo ATP luminescence, 48 h | 360,000 compounds, 1.6% hits | AID 686970;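 also: NT is the 2HG producing partner of a matched IDH1 knockdown line; nearly all actives have a fitted effect of over 55% in size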
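750 cells/well, RPMI + 5% FBS; 2 h settle, compound pin-transfer, 48 h at 37 degrees C. CellTiter-Glo 10 min RT, luminescence. Normalized to DMSO and media-only wells.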
TDP1 cell CPT = growth inhibition of DT40 Tdp1-/-;hTDP1 cells with camptothecin (screen for TDP1 inhibitors). chicken DT40 Tdp1-/-;hTDP1 cells + 20 nM CPT, ATP luminescence, 48 h. Potency, µM (highest dose often 46.2 µM), most hits filed as inhibitors. 420,000 compounds, 12% hits; also: nearly all actives have a fitted effect of over 55% in size
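Chicken DT40 Tdp1-/- cells stably complemented with human TDP1 were seeded at 400 cells/well in medium containing 20 nM camptothecin, exposed to pin-transferred compounds, and grown at 37 °C for at least 48 hr. Viability was read as ATP luminescence.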
HT1080 IDH1KD tx = kills HT-1080 cells with IDH1 knockdown. HT-1080 IDH1 knockdown viability, ATP luminescence, 48 h. Potency, µM (highest dose often 46.1 µM), most hits filed as cytotoxic. 360,000 compounds, 2% hits
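Viability of IDH1-knockdown HT-1080 fibrosarcoma cells was assessed by CellTiter-Glo after 48 h at 37 °C with titrated compound; concentration-effect curves were classified by fit quality and response size.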
Each line names hits and unclear results; the compound was inactive in the other large screens. Unless noted, calls follow the shape of the dose curve; as a rule, active = well fitted curve in the direction sought with a large enough effect; inconclusive = small, poorly fitted or top-dose-only effect, or another doubt; inactive = no such curve, though single readings can be large; an effect the other way counts as inactive or inconclusive.

O=C(NC1CC1)c1cccc(NC(=O)C2CCCCC2)c1	none (no result: ELG1 DNA repair)
COc1ccc(-c2csc(N(Cc3ccco3)C(=O)c3cccs3)n2)cc1	DT40 TDP1 no CPT inconclusive, TDP1 cell CPT inconclusive
CO[C@H]1[C@H](NC(=O)c2cccc(F)c2)c2ccccc2C12CCN(Cc1ccco1)CC2	none (no result: IL1B secr inh, ELG1 DNA repair, HT1080-NT tox, HT1080 IDH1KD tx)
CS(=O)(=O)c1ccc(C(=O)OCc2nnc(-c3ccc(Cl)cc3)o2)cc1[N+](=O)[O-]	IL1B secr inh -77.1, ELG1 DNA repair inconclusive, DT40 TDP1 no CPT 4.61µM, HT1080-NT tox inconclusive, TDP1 cell CPT 3.26µM, HT1080 IDH1KD tx 18.4µM
CCCCC(=O)Oc1c(S(=O)(=O)c2ccccc2)c(C)nn1C(C)(C)C	IL1B secr inh -77.2, DT40 TDP1 no CPT inconclusive, HT1080-NT tox inconclusive, HT1080 IDH1KD tx inconclusive
CCOC(=O)COc1ccc2ccccc2c1/C=C/[N+](=O)[O-]	IL1B secr inh -92, ELG1 DNA repair inconclusive, DT40 TDP1 no CPT 3.7µM, HT1080-NT tox 7.3µM, TDP1 cell CPT 5.2µM, HT1080 IDH1KD tx 4.1µM
COc1ccc(NS(=O)(=O)c2cccc(C(=O)NNC(=O)c3ccc(O)c(Cl)c3)c2)cc1	none
CCCCN(CC)CCCn1cnc2c([nH]c3ccc(Cl)cc32)c1=O	DT40 TDP1 no CPT 21µM, TDP1 cell CPT 21µM (no result: IL1B secr inh, ELG1 DNA repair, HT1080-NT tox, HT1080 IDH1KD tx)
O=C(N/N=C/c1ccc(O)c([N+](=O)[O-])c1)C(O)(c1ccccc1)c1ccccc1	DT40 TDP1 no CPT 2.9µM, TDP1 cell CPT inconclusive, HT1080 IDH1KD tx inconclusive
CC1C/C(=C/c2ccncc2)C(=O)/C(=C/c2ccncc2)C1 (stereo not drawn)	IL1B secr inh -83.9, ELG1 DNA repair 20.6µM, DT40 TDP1 no CPT 0.581µM, HT1080-NT tox inconclusive, TDP1 cell CPT 0.651µM, HT1080 IDH1KD tx 3.66µM
Cc1ccc(-n2c(N)c(C(=O)Nc3c(C)n(C)n(-c4ccccc4)c3=O)c3nc4ccccc4nc32)cc1	DT40 TDP1 no CPT inconclusive, TDP1 cell CPT inconclusive
Cc1cccc(C)c1NC(=O)CSc1nnc(C2CCCCC2)o1	none
COc1ccc(OC)c(-c2csc(N(C)C(=O)Cc3ccccc3)n2)c1	IL1B secr inh inconclusive, ELG1 DNA repair inconclusive
O=C(NCCc1nnc2n1CCN(Cc1c(F)cccc1F)CC2)c1ccco1	none (no result: IL1B secr inh, ELG1 DNA repair, HT1080-NT tox, HT1080 IDH1KD tx)
CCc1ccc(NC(=O)NCC2CCN(c3ccc(OC)cc3)C2)cc1 (stereo not drawn)	TDP1 cell CPT 9.2µM
COc1ccccc1NC(=O)c1ccccc1NC(=O)c1ccccn1	DT40 TDP1 no CPT inconclusive, TDP1 cell CPT inconclusive
CC(=O)c1cccc(-c2ccnc3c2CC(C(=O)Nc2cccc(Oc4ccccc4)c2)O3)c1 (stereo not drawn)	DT40 TDP1 no CPT inconclusive, TDP1 cell CPT inconclusive (no result: ELG1 DNA repair)
CC(C)CNC(=O)c1cccc(NC(=O)Cc2ccc(Cl)cc2)c1	ELG1 DNA repair inconclusive, DT40 TDP1 no CPT inconclusive
Cc1cc(C)c2nc(N3CCCN(C(=O)c4cnccn4)CC3)c(C#N)cc2c1	DT40 TDP1 no CPT 16.4µM, TDP1 cell CPT 23.1µM
Cc1ccc(/C=C/C(=O)c2ccc([N+](=O)[O-])o2)cc1	IL1B secr inh -113, ELG1 DNA repair inconclusive, DT40 TDP1 no CPT 2.1µM, HT1080-NT tox 12µM, TDP1 cell CPT 1.6µM, HT1080 IDH1KD tx 3.7µM
Cc1ccc2nc(-c3ccc(NC(=S)NC(=O)C(C)C)cc3)sc2c1	IL1B secr inh inconclusive, ELG1 DNA repair inconclusive, HT1080-NT tox 2.82µM, HT1080 IDH1KD tx 1.58µM
CC1CCN(C(=O)COC(=O)CSc2ccc(C(N)=O)cc2[N+](=O)[O-])CC1	none
CCOC(=O)c1cc(C#N)c(Oc2ccccc2)nc1-c1ccccc1	DT40 TDP1 no CPT inconclusive, TDP1 cell CPT inconclusive
O=C1NC[C@@H](Cc2cccc3ccccc23)N(CCc2cc(C(F)(F)F)cc(C(F)(F)F)c2)C1=O	IL1B secr inh -51, DT40 TDP1 no CPT inconclusive
CC(C)C(=O)N1CCC1(C)C(=O)Nc1ccc2[nH]ccc2c1 (stereo not drawn)	none (no result: ELG1 DNA repair)
O=C([C@@H]1C[C@@H](Sc2nc3ccccc3[nH]2)CN1Cc1c(F)cccc1F)N1CCOCC1	none (no result: IL1B secr inh, ELG1 DNA repair, HT1080-NT tox, HT1080 IDH1KD tx)
CCCCN(C(=O)c1cc(S(=O)(=O)N2CCCCCC2)ccc1OC)c1ccccc1	IL1B secr inh -81, DT40 TDP1 no CPT inconclusive, TDP1 cell CPT inconclusive, HT1080 IDH1KD tx inconclusive
O=C(NCCc1ccc(Cl)cc1)c1cnc2sc(N3CCOCC3)nn2c1=O	none (no result: IL1B secr inh, ELG1 DNA repair, HT1080-NT tox, HT1080 IDH1KD tx)
c1ccc(-c2nnc3sc(CN4CCc5ccccc54)cn23)cc1	DT40 TDP1 no CPT inconclusive, TDP1 cell CPT 21µM (no result: HT1080-NT tox, HT1080 IDH1KD tx)
